# Source: the supplement of paper PMC6555819
# Legend:
# Assay in all cases: PBM binding z-score (relative to random genomic background probes); higher = stronger binding; sequences stand for … in GC…GCGATTGACAGCGTAGAATGAAGG
# [1] = system: FXR:RXRa (NR concentration 270 nM, RXRa partner concentration 90 nM)
# Summary of the method: (§1)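 Scanned fluorescence from custom Agilent 4×180K protein-binding microarrays was regression-normalized. Binding z-scores use random background probes as reference. Ligand-free nuclear receptor dimers were incubated on the arrays for 1 h and detected with antibodies against each partner (one per run).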
# [2] = system: LXRa:RXRa (NR concentration 270 nM, RXRa partner concentration 90 nM)
# Summary of the method: as §1
# [3] = system: LXRa homodimer (NR concentration 270 nM)
# Summary of the method: as §1
# [4] = system: LXRb:RXRa (NR concentration 270 nM, RXRa partner concentration 90 nM)
# Summary of the method: as §1
# [5] = system: PPARa:RXRa (NR concentration 270 nM, RXRa partner concentration 90 nM)
# Summary of the method: as §1
# [6] = system: PPARg:RXRa (NR concentration 180 nM, RXRa partner concentration 90 nM)
# Summary of the method: as §1
# [7] = system: PPARg:RXRa 270nM:90nM, anti-RXR (NR concentration 270 nM, RXRa partner concentration 90 nM)
# Summary of the method: as §1
# [8] = system: PPARg:RXRa 30nM:10nM, anti-RXR (NR concentration 30 nM, RXRa partner concentration 10 nM)
# Summary of the method: as §1
# [9] = system: PPARg:RXRa 90nM:30nM, anti-RXR (NR concentration 90 nM, RXRa partner concentration 30 nM)
# Summary of the method: as §1
# [10] = system: PPARg:RXRa DBDmut IVT, anti-RXR (DBD mutation: RXRa K156A/R161A, NR concentration 270 nM, RXRa partner concentration 90 nM)
# Summary of the method: as §1
# [11] = system: PPARg:RXRa IVT, anti-PPARg (NR concentration 270 nM, RXRa partner concentration 90 nM)
# Summary of the method: as §1
# [12] = system: PPARg homodimer (NR concentration 180 nM)
# Summary of the method: as §1
# [13] = system: PXR:RXRa (NR concentration 270 nM, RXRa partner concentration 90 nM)
# Summary of the method: as §1
# [14] = system: PXR homodimer (NR concentration 270 nM)
# Summary of the method: as §1
# [15] = system: RARa:RXR (NR concentration 270 nM, RXRa partner concentration 90 nM)
# Summary of the method: as §1
# [16] = system: RARa homodimer (NR concentration 270 nM)
# Summary of the method: as §1
# [17] = system: RARb:RXRa (NR concentration 270 nM, RXRa partner concentration 90 nM)
# Summary of the method: as §1
# [18] = system: LXRb homodimer (NR concentration 270 nM)
# Summary of the method: as §1
# [19] = system: PPARg DBDmut:RXRa IVT, anti-PPARg (DBD mutation: PPARg1 K132A/R137A, NR concentration 270 nM, RXRa partner concentration 90 nM)
# Summary of the method: as §1
# [20] = system: PPARg DBDmut IVT, anti-PPARg (DBD mutation: PPARg1 K132A/R137A, NR concentration 270 nM)
# Summary of the method: as §1
Sequence,PBM binding z-score [1],PBM binding z-score [2],PBM binding z-score [3],PBM binding z-score [4],PBM binding z-score [5],PBM binding z-score [6],PBM binding z-score [7],PBM binding z-score [8],PBM binding z-score [9],PBM binding z-score [10],PBM binding z-score [11],PBM binding z-score [12],PBM binding z-score [13],PBM binding z-score [14],PBM binding z-score [15],PBM binding z-score [16],PBM binding z-score [17],PBM binding z-score [18],PBM binding z-score [19],PBM binding z-score [20]
CTATGTAGGTTAAGGGGGTCATTCAGTTTGAAAG,5.62,5.08,3.54,6.24,6.31,9,7.99,6.08,8.01,7.67,7.74,3.66,6.09,11.4,5.93,1.81,3.73,–,–,–
CTATGTAGGTTAAGGGGGTCTTTCAGTTTGAAAG,0.885,1.5,0.399,3.78,4.64,7.24,7.16,4.5,6.8,7.13,7.07,2.14,2.15,1.64,1.84,0.701,1.89,–,–,–
CTATGTAGGTTAAGGGGCTCATTCAGTTTGAAAG,0.164,0.226,-0.199,1.35,4.02,6.99,6.59,4.66,6.73,7.02,6.52,1.36,0.403,0.167,0.505,0.222,0.689,–,–,–
CTATGTAGGTTAAGAGGGTCATTCAGTTTGAAAG,2.95,3.05,1.07,2.93,4.89,5.88,5.47,2.95,4.99,7.34,7.14,2.35,3.96,5.84,3.56,0.734,2.63,–,–,–
CCTAGTGGGTCAGGAGGTCACACACCGGATATGA,4.27,4.06,1.62,–,5.31,7.91,6.77,4.29,6.31,5.23,7.22,3.37,4.62,0.774,5.66,1.06,4.42,0.0765,0.727,0.445
CCTTACGGGTCACTTACAGGTTATAGCATTTGGA,4.84,4.49,0.907,–,4.62,3.07,3.73,1.27,2.84,3.22,3.45,2.43,3.37,0.26,4.24,1.28,3.65,0.66,0.739,0.78
ACTCGGAGGACAAAGGTCAGAACTACGCCAGTGA,3.87,4.07,1.47,–,4.61,7.34,7.11,4.87,7.69,0.613,3.35,4.36,3.9,0.428,4.98,2.66,4.04,1.03,0.492,-0.388
TCGAGTAGGTTACGGGGGCGTTCAGGGATGAAGA,1.63,2.21,0.585,4.83,–,4.72,4.75,2.93,3.91,4.48,5.35,2.99,2.69,1.81,2.9,0.56,2.23,–,–,–
CGTCAAAGTTCAAGGTAATGTAACAGAAAGCAGC,5.9,5.34,2.54,–,4.74,4.21,5.13,2.14,3.68,0.0949,2.03,2.57,3.95,2.92,3.38,1.61,5.14,1,0.311,0.686
CCTACTGGGCCAAGGTCATTGACCAGTCAAAGCA,3.77,4.03,1.67,–,4.03,4.3,4.66,2.17,4.38,3.82,4.84,1.94,3.71,1.37,3.95,-0.225,3.45,-0.702,-0.707,-1.06
ACTCGGGGGACAAAGGTCAGAGCTACGCCAGTGA,5.78,5.7,2.14,–,6.14,9.31,8.33,8.12,9.68,2.49,5.75,5.43,5.36,1.26,6.35,2.37,4.91,5.96,7.4,7.53
ATGGAAAGGTCGTGAGGTGAGTATACAGAAAGGC,5.97,4.01,0.412,–,5.3,4.74,4.66,1.89,3.12,0.309,2.67,2.23,3.42,1.13,4.64,1.17,4.41,1.01,0.977,1.59
CTTAGTTGGTCAGGAGGTCACACACCGGATATGA,3.89,3.72,2.38,–,4.35,4.41,4.69,2.41,4.39,3.35,4.3,3.81,4.37,1.79,4.74,3.28,3.83,0.947,1.44,1.09
